Source: PubChem (National Center for Advancing Translational Sciences (NCATS))
This is a sample that favours compounds with a hit; in the whole collection about 8% have one here.
KB-V1 MDR tox: KB-V1 MDR subline cytotoxicity; 3.4% of 400,000 active; Potency, µM (doses to about 46.1 µM), usual class: cytotoxic; KB-V1 MDR cells viability, CellTiter-Glo, 72 h; AID 1347076; also: % is scaled to controls: 0 for no effect and ±100 for the full control effect; nearly all actives have a fitted effect of over 60% in size
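KB-V1, DMEM (no phenol red) + 10% FBS; cpd pin-transferred, titration series; 72 h, 37 degrees C; CellTiter-Glo, luminescence. Data normalized, curve-fit.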
HT1080-NT tox: kills 2HG-producing HT-1080-NT fibrosarcoma cells | HT-1080-NT fibrosarcoma viability, CellTiter-Glo ATP luminescence, 48 h | Potency, µM (highest dose often 46.1 µM), for the others: at the highest dose activity, negative = less viability, usual class: cytotoxic | 1.6% of 360,000 active | AID 686970;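 also: NT is the 2HG producing partner of a matched IDH1 knockdown line; 0% = DMSO-treated cells and -100% = media-only wells without cells; nearly all actives have a fitted effect of over 55% in size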
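Fibrosarcoma NT cells, 750 per well in 5% FBS RPMI, were exposed to compound for 48 hours. Viability: CellTiter-Glo luminescence.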
KB-3-1 cytotox: kills parental KB-3-1 adenocarcinoma cells; 1.4% of 400,000 active; Potency, µM (series often up to 46.1 µM), most hits filed as cytotoxic; KB-3-1 viability, CellTiter-Glo ATP luminescence, 72 h; AID 1347075; also: % is scaled to controls: 0 for no effect and ±100 for the full control effect; nearly all actives have a fitted effect of over 60% in size
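KB-3-1 parental drug-naive adenocarcinoma cells in DMEM/10% FBS, incubated 72 h at 37 C with pin-transferred compounds across a concentration series. Viability by CellTiter-Glo luminescence; concentration-response curves fitted after normalization.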
SW480 rerep: inducers of DNA re-replication in SW480 colon cancer cells | Potency, µM (titrated, usually from 46.1 µM), without a hit: at the highest dose re-replication activation, usual class: activators | SW480 DNA re-replication, Hoechst DNA content imaging, 48 h | 1.8% of 340,000 active; also: % of control where 0% means no effect; nearly all actives have a fitted effect of over 55% in size
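250 cells/well; 23 nL cpd via pin tool; 48 hr, 37 C, 5% CO2; Hoechst 40 min; imager read of total nuclear intensity, ex 405/em 500-530 nm.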
HT1080 IDH1KD tx: toxicity to HT-1080 IDH1 knockdown cells (counter line). HT-1080 IDH1 knockdown viability, ATP luminescence, 48 h. Potency, µM (top dose mostly 46.1 µM), for the others: at the top dose activity, negative = toxicity, usual class: cytotoxic. 2% of 360,000 active;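 also: 0% = DMSO wells and -100% = cell-free medium wells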
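HT-1080-IDH1KD cells (IDH1 knocked down), 750/well in RPMI with 5% FBS, treated with compound 48 h at 37 degrees C. Viability by CellTiter-Glo luminescence, normalised to DMSO and no-cell wells; concentration-response curves classed.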
MCF10A rereplic: induces DNA re-replication in MCF 10a normal breast cells | MCF 10A DNA re-replication, Hoechst nuclear intensity, 48 h | Potency, µM (doses to about 46.1 µM), inactives show at the highest dose activity, positive = re-replication, usual class: activators | 2.9% of 350,000 active; also: % of control where 0% means no effect; nearly all actives have a fitted effect of over 50% in size
* marks the source's active call; other numbers are inactive results; i = inactive; ? = inconclusive; . = not tested or not shown; ! = repeats disagree; [ ] = remark or other dose. Calls follow the shape of the dose curve; as a rule, active = well fitted curve in the direction sought with a large enough effect; inconclusive = small, poorly fitted or top-dose-only effect, or another doubt; inactive = no such curve, though single readings can be large; an effect the other way counts as inactive or inconclusive. Potency is read from the fitted curve at half-maximal effect.

SMILES | KB-V1 MDR tox | HT1080-NT tox | KB-3-1 cytotox | SW480 rerep | HT1080 IDH1KD tx | MCF10A rereplic
COc1ccc(NC(=O)c2sc3nc4c(cc3c2N)N2CCC4CC2)cc1OC | i | . | i | . | . | .
CC(C)CCn1c(=O)c(C(=O)Nc2ccccc2S(N)(=O)=O)c(O)c2ccccc21 | 2.9µM* | -22% | 3.7µM* | ? | ? | ?
CCCCn1c(=O)c(C(=O)Nc2ccccc2C)c(O)c2ccccc21 | i | 1% | i | 0% | 6% | -5%
CC[n+]1c(-c2ccccc2)c2cc(N)ccc2c2ccc(N)cc21 | ? | ? | ? | -7% | 16µM* | -3%
CN(C)C(=O)Oc1ccc(-c2cn3cc(Cl)ccc3n2)cc1 | 4.1µM* | -2% | i | 1% | -11% | 1%
O=c1[nH]c(=S)n(-c2cccc(Cl)c2)c(O)c1/C=N/N1CCOCC1 | i | -4% | i | 4% | -4% | 6%
ClCCN(CCCl)c1ccc(C=NNc2ncccn2)cc1 | i | -17% | i | ? | -20% | ?
Cc1nn(-c2ccccc2)c(Cl)c1/C=N\NC(=O)c1cnccn1 | i | 3% | i | -6% | 11% | ?
O=C1N[C@@H](Cc2ccccc2)C(=O)N2[C@H]3Nc4ccccc4[C@@]3([C@]34C[C@H]5C(=O)N[C@@H](Cc6ccccc6)C(=O)N5[C@H]3Nc3ccccc34)C[C@@H]12 | i | -8% | i | -12% | -8% | ?
CCC1(C)OC(c2ccccc2)=C/C(=C/C=C2C(=O)NC(=O)NC2=O)O1 (configuration not stated) | i | -3% | i | ? | -18% | 21µM*
COc1ccc(-c2nc3ccccc3c(=O)n2-c2cccnc2)cc1 | 13µM* | 6% | i | -9% | 10% | 8%
CCCNC(=O)c1cc2c(c(-c3cccc(-c4cc5ccccc5o4)c3)n1)[C@@H](CCO)N(C(=O)NC(C)C)C2 | 18µM* | ? | ? | . | ? | .
CCN1C(=O)C(=C2C=C(C)N(Cc3ccco3)C(C)=C2)C(=O)N(CC)C1=S | i | 1% | i | ? | 2% | 13µM*
CN1C(=O)C(=Cc2ccccc2OCc2ccccc2Cl)C(=O)N(C)C1=O | i | 16µM* | ? | ? | 16µM* | ?
C=CCN=C=S | . | . | . | -1% | . | -1%
CCOc1ccc(N=Cc2c(O)n(Cc3ccccc3)c(=S)[nH]c2=O)cc1 | i | 24% | i | -9% | 19% | -24%
COc1ccc(C=C2C(=O)NC(=S)NC2=O)cc1OC | i | 10% | i | 1% | 19% | -2%
CO[C@@H](COC(N)=O)C1=C(N2CC2)C(=O)C(C)=C(N2CC2)C1=O | . | . | . | ? | . | 4.7µM*
[N-]=[N+]=CC(=O)OCC(N)C(=O)O (configuration not stated) | . | . | . | 2% | . | 15%
CC[n+]1c(/C=C/N(C)c2ccccc2)sc2ccc(Cl)cc21 | 12µM* | ? | 15µM* | 7% | ? | 2%
O=c1c2ccccc2nc(N2CCCC2)n1-c1ccc(Cl)cc1 | 23µM* | -17% | ? | 2% | -1% | ?
COc1ccc(/C=C2/C(=O)N(Cc3ccco3)C(=O)N(C(C)C)C2=O)cc1 | i | -3% | i | 6% | 4% | 18µM*
Cc1ccc(-c2nc3ccccc3c(=O)n2-c2cc(C)ccn2)cc1 | 15µM* | 15% | i | -6% | 1% | -3%
COc1ccc(CC2NCC(O)C2OC(C)=O)cc1 (configuration not stated) | 0.18µM* | 1.8µM* | 0.18µM* | 3% | 0.13µM* | ?
Cn1c(=O)c(Oc2ccc(F)cc2)c(O)c2ccccc21 | i | 11% | i | -694% | 5% | 9%
SMILES | KB-V1 MDR tox | HT1080-NT tox | KB-3-1 cytotox | SW480 rerep | HT1080 IDH1KD tx | MCF10A rereplic
C[C@H](NC(C)(C)C)C(=O)c1cccc(Cl)c1 | . | . | . | 1% | . | 3%
CCOC(=O)C(O)(c1ccc(N(CC)C(=O)OC)cc1)C(F)(F)F (configuration not stated) | 21µM* | -5% | i | -18% | 4% | -1%
CN(C)C(=O)Oc1cc(OC(=O)N(C)C)cc([C@@H](O)CNC(C)(C)C)c1 | . | . | . | -4%[20.6 µM] | . | 1%[20.6 µM]
c1cc2c(c(N3CCNCC3)c1)OCCO2 | . | . | . | -1% | . | 4%
Cc1nc2cc(F)ccc2n1C1CCN(Cc2nnnn2CCc2ccccc2)CC1 | 12µM* | -23% | i | 7% | -17% | 2%
COc1ccc(Cn2c(O)c(/C=N/NC(=O)c3ccccc3O)c(=O)[nH]c2=O)cc1 | i | ? | ? | -3% | ? | 4.6µM*
CC(C)(N)Cc1ccc(Cl)cc1 | . | . | . | -6% | . | -1%
COc1cc(/C=C/C(=O)c2c(O)n(CCc3ccccc3)c(=O)[nH]c2=O)ccc1O | i | ? | i | ? | 12µM* | ?
Cc1cc(/C=C/c2cccc3sc(C)[n+](CCCCI)c23)ccc1N(CCCl)CCCl | i | . | i | . | . | .
CN(CC=CCN(C)P(=S)(N1CC1)N1CC1)P(=S)(N1CC1)N1CC1 | i | -1% | i | ? | -11% | 13µM*
COc1ccc(-n2c(/C=C/c3ccc(O)cc3)nc3ccccc3c2=O)cc1 | ? | ? | ? | -3% | ? | 0.82µM*
CC(=O)C1C(N2CC2)CC2C3CC=C4CC(O)CCC4(C)C3CCC21C (configuration not stated) | ? | -25% | ? | 23µM* | -6% | 4.6µM*
O=C(Cn1c(=O)oc2ccccc21)NCCc1ccccc1 | i | 20% | i | -4% | 20% | -25%
COc1cccc(-n2c(/C=C/c3ccc(O)c(O)c3)nc3ccccc3c2=O)c1 | ? | -17% | i | 10µM* | -30% | 18µM*
COc1ccc(CC(=O)N2CCN(C)CC2)cc1 | i | -10% | i | 0% | 1% | 13%
CCN(CC)c1ccc(N=Cc2c(O)n(Cc3ccccc3)c(=O)[nH]c2=O)cc1 | ? | -2% | i | 0.52µM*! | -15% | ?
Nn1c(Cc2cccc3ccccc23)n[nH]c1=S | i | 1% | i | -154% | -3% | -19%
CN1C(=O)C(=Cc2ccccc2OCc2ccc(C(=O)O)cc2)C(=O)N(C)C1=O | i | -11% | i | 7% | 2% | ?
COC(COC(N)=O)C1=C(N2CC2)C(=O)C(C)=C(N2CC2)C1=O (configuration not stated) | ? | 6.5µM* | 4.1µM* | ? | 3.3µM* | ?
O=c1c2ccccc2nc(/C=C/c2ccc(O)cc2)n1-c1cccc(O)c1 | i | -22% | i | ? | ? | 23µM*
CNC(=O)OCC[N+](C)(C)C | . | . | . | 1% | . | 1%
Cc1nc2cc(C(F)(F)F)ccc2n1C1CCN(Cc2nnnn2CCc2ccccc2)CC1 | ? | 18µM* | ? | -2% | ? | ?
